Compound activity (PubChem BioAssay)
NOMO-1 viab: STK33 inhibitor candidate reducing NOMO-1 cell viability | inhibition, % (test concentration not listed) | actives 7.5% (n = 37,000) | AID 2330 | NOMO-1 AML viability, CellTiter-Glo luminescence, 72 h; in the data active = inhibition above about 80%; inconclusive = no clear call, values can overlap the other calls
PD-1 reversal: activators reversing PD-1 mediated T-cell inhibition; primary human CD4 T cells, PD-L1 beads, CellTiter-Glo 96 h; activation, % (concentration not given with the values); 29,000 tested, under 10 active; AID 2316; call rule not given here;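 note: 0% = median vehicle wells and 100% = positive control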
Hedgehog inh: blocks Sonic Hedgehog signaling. actives 2.1% (n = 22,000). Shh-LIGHT2 Gli-luciferase reporter, 30 h. inhibition, % (no concentration beside the values);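 active = mean inhibition across valid replicates above about 65%, limit read from the data; inconclusive = mean under the limit, yet half or more replicates past it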;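 note: pathway switched on by Shh-conditioned medium diluted 1 in 25 in low serum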
YB-1 expression: YB-1 expression inhibition. U2OS, qRT-PCR YB-1 vs CDIP delta delta Cp, 16 h; stronger effect = higher value; zero = DMSO, each unit about twofold. delta delta Cp (YB-1 minus CDIP) (no concentration beside the values). actives 0.37% (n = 30,000);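 active = delta delta Cp rounded down to an integer at or above 3, about 3 SD of DMSO wells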;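 note: higher means less YB-1 transcript or more CDIP transcript relative to DMSO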
MITF inh: blocks MITF activity; TRPM1 promoter luciferase, luminescence, 24 h; inhibition, % (concentration not given with the values); actives 0.28% (n = 37,000); AID 2240; in the data active = inhibition above about 85%; inconclusive = no clear call, values can overlap the other calls; inactive = below about 68%;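 note: human melanocyte line stably carrying TRPM1 promoter luciferase reporter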
The depositor's hits bear a star; ! = repeats disagree. This is a sample that favours compounds with a hit; in the whole collection about 7.4% have one here.

Results for C/C=C(\C)C(=O)O[C@H]1C=C(CO)C(=O)[C@H](OC(C)=O)[C@H]1C(C)C ?
NOMO-1 viab: 122*; PD-1 reversal: -35; Hedgehog inh: 57; YB-1 expression: -0.58; MITF inh: 48

How did C[C@@H]1CN([C@@H](C)CO)C(=O)Cc2cc(NC(=O)Nc3ccc(C(F)(F)F)cc3)ccc2O[C@@H]1CN(C)Cc1ccc(C(F)(F)F)cc1 do in these assays?
NOMO-1 viab: 124*; YB-1 expression: -0.0071; MITF inh: 2

Results for Cc1cc(C(=O)Nc2cccc3c2O[C@@H](CN(C)Cc2ccc(Oc4ccccc4)cc2)[C@H](C)CN([C@H](C)CO)C3=O)n(C)n1 ?
NOMO-1 viab: 89*; PD-1 reversal: -3; Hedgehog inh: 69*; YB-1 expression: -0.21; MITF inh: 42

What do the screens show for `C[C@@H]1CN([C@H](C)CO)C(=O)Cc2cc(NC(=O)C3CC3)ccc2O[C@H]1CN(C)S(=O)(=O)c1cccs1`?
NOMO-1 viab: -9; PD-1 reversal: -1; Hedgehog inh: -19; YB-1 expression: -0.33; MITF inh: 6

How did Cc1ccc2cc3c(nc2c1)N(c1ccccc1)CC3 do in these assays?
NOMO-1 viab: 15; PD-1 reversal: 1; YB-1 expression: -0.11; MITF inh: 9

How did Cc1nn(Cc2cccc(C(=O)NC(=O)Nc3ccc(Cl)cc3)c2)c(C)c1Br do in these assays?
NOMO-1 viab: 107*; PD-1 reversal: 3; Hedgehog inh: 14; YB-1 expression: -0.42; MITF inh: 1

How did C[C@@H]1CN([C@@H](C)CO)C(=O)c2cccc(NC(=O)Nc3ccc(C(F)(F)F)cc3)c2O[C@@H]1CN(C)C(=O)Nc1ccc(C(F)(F)F)cc1 do in these assays?
NOMO-1 viab: 115*; PD-1 reversal: -4; Hedgehog inh: 15; YB-1 expression: 0.65; MITF inh: -1

How did Cc1cc(C)c(C)c(S(=O)(=O)NCc2ccc(C(=O)Nc3ccncc3)cc2)c1C do in these assays?
NOMO-1 viab: 103*; PD-1 reversal: -9; MITF inh: 50

What do the screens show for `S=C(NCc1ccccc1Cl)NC12CC3CC(CC(C3)C1)C2`?
NOMO-1 viab: 115*; PD-1 reversal: -9; Hedgehog inh: inconclusive; YB-1 expression: 0.15; MITF inh: 47

Results for O=C1C=CC(=O)c2c(O)c(Cl)c(Cl)c(O)c21 ?
NOMO-1 viab: 98*; PD-1 reversal: -41; Hedgehog inh: 44; YB-1 expression: -0.43; MITF inh: 60

How did CCN(CC)c1ccc(/C=N/NC(=O)c2ccc(C(=O)NO)cc2)c(O)c1 do in these assays?
YB-1 expression: 0.43

What do the screens show for `C=CC[C@]12N=C(c3ccc(OCCCO)cc3)O[C@H]1c1ccccc1CN(CCS(=O)(=O)c1ccccc1)C2=O`?
YB-1 expression: 0.35

How did COc1ccc(CN2C(=O)C(O)(CC(=O)c3cccnc3)c3ccccc32)cc1OC (centres undefined) do in these assays?
NOMO-1 viab: 106*; PD-1 reversal: -4; MITF inh: 2

What do the screens show for `COc1ccc(CN(C)C[C@H]2Oc3c(NC(=O)Nc4cccc5ccccc45)cccc3C(=O)N([C@H](C)CO)C[C@H]2C)cc1`?
NOMO-1 viab: 46; PD-1 reversal: -1; Hedgehog inh: -8; YB-1 expression: -0.0053; MITF inh: -3

Results for CNCC(O)Cn1c2ccccc2c2ccccc21 (centres undefined) ?
NOMO-1 viab: 7; PD-1 reversal: -1; MITF inh: -17

Results for CC(C)NC(=O)N(C)C[C@H]1Oc2c(NC(=O)CCCCCC(=O)Nc3ccccc3N)cccc2C(=O)N([C@@H](C)CO)C[C@H]1C ?
NOMO-1 viab: 33; PD-1 reversal: 0; YB-1 expression: -0.35; MITF inh: -3

Results for C[C@@H]1CN([C@H](C)CO)C(=O)c2cccc(NC(=O)c3ccncc3)c2O[C@H]1CN(C)Cc1ccc(C(=O)Nc2ccccc2N)cc1 ?
NOMO-1 viab: 35; PD-1 reversal: 0; YB-1 expression: -0.31; MITF inh: -11

How did COc1ccc(NC(=O)Nc2ccc3c(c2)C(=O)N([C@H](C)CO)C[C@H](C)[C@@H](CN(C)Cc2ccc(C(F)(F)F)cc2)O3)cc1 do in these assays?
NOMO-1 viab: 107*; PD-1 reversal: -2; Hedgehog inh: 10; YB-1 expression: -0.4; MITF inh: 27

How did CCN(CC)CC(O)Cn1c(C)c(-c2ccccc2)c2cc([N+](=O)[O-])ccc21 (centres undefined) do in these assays?
NOMO-1 viab: 94*; MITF inh: -49

Results for Cc1ccc(S(=O)(=O)Nc2cccc3c2O[C@H](CN(C)Cc2ccc(Oc4ccccc4)cc2)[C@@H](C)CN([C@@H](C)CO)C3=O)cc1 ?
NOMO-1 viab: 12; PD-1 reversal: 2; Hedgehog inh: -2; YB-1 expression: -0.19; MITF inh: -2

Results for Cn1nc(-c2ccc(C(=O)Nc3ccc(Cl)cc3)s2)cc1C(F)(F)F ?
NOMO-1 viab: inconclusive; PD-1 reversal: 0; Hedgehog inh: -6; YB-1 expression: 0.22; MITF inh: 38

Results for O=C(NCCCn1ccnc1)C1CCC1 ?
NOMO-1 viab: -12; PD-1 reversal: 3; MITF inh: -6

Results for Cc1ccccc1CN1C(=O)C(O)(CC(=O)c2ccncc2)c2cc(Cl)ccc21 (centres undefined) ?
NOMO-1 viab: 129*; PD-1 reversal: -7; MITF inh: 16

How did C[C@H](CO)N1C[C@H](C)[C@H](CN(C)Cc2ccncc2)Oc2ccc(NC(=O)Nc3cccc4ccccc34)cc2CC1=O do in these assays?
NOMO-1 viab: 125*; Hedgehog inh: 44; YB-1 expression: -0.11; MITF inh: 10

What do the screens show for `CCC1SC2=NCN(c3ccccc3)CN2C1=O` (centres undefined)?
NOMO-1 viab: 101*; PD-1 reversal: 1; Hedgehog inh: -48; YB-1 expression: 0.091; MITF inh: 6

What do the screens show for `Cc1ccccc1-c1nc(SCC(=O)Nc2ccccc2)n[nH]1`?
NOMO-1 viab: -6; PD-1 reversal: 1; MITF inh: -3

Results for O=C1C(=O)N(CCCN2CCOCC2)C(c2ccc(F)cc2)C1C(=O)c1cc2ccccc2o1 (centres undefined) ?
NOMO-1 viab: 13; MITF inh: 23
